# Experimental data taken from ChEMBL document CHEMBL2218924, “A broad activity screen in support of a chemogenomic map for kinase signalling research and drug discovery” (Biochem J, 2013).
# Target: T1, cAMP-dependent protein kinase catalytic subunit PRKX (Homo sapiens) (UniProt P51817)
# T1 sequence (whole entry): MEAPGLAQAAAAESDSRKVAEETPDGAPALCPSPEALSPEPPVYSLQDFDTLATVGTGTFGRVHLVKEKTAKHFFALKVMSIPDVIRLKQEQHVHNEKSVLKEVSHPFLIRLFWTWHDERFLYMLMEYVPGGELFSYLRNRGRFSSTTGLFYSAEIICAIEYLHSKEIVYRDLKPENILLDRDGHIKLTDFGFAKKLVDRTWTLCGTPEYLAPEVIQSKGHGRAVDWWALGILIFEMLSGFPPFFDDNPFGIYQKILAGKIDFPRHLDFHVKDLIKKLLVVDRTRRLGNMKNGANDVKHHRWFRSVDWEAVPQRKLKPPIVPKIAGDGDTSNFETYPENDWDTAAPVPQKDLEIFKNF
# Conditions: at 1 µM
row,SMILES,residual activity [%]
1,CN[C@@H]1C[C@H]2O[C@@](C)([C@@H]1OC)n1c3ccccc3c3c4c(c5c6ccccc6n2c5c31)C(=O)NC4,0
2,c1cc(-c2cnn3cc(-c4ccc(OCCN5CCCCC5)cc4)cnc23)ccn1,57
3,CCn1cnc2c(Nc3cccc(Cl)c3)nc(N[C@@H]3CCCC[C@@H]3N)nc21,95
4,COC(=O)[C@@]1(O)C[C@H]2O[C@]1(C)n1c3ccccc3c3c4c(c5c6ccccc6n2c5c31)C(=O)NC4,2
5,O=C1NC(=O)c2c1c1c3ccccc3n3c1c1c2c2ccccc2n1C1CCC3O1,84
6,O=C1Nc2ccc3ncsc3c2/C1=C/c1c[nH]cn1,24
7,C[S+]([O-])c1ccc(-c2nc(-c3ccc(F)cc3)c(-c3ccncc3)[nH]2)cc1 (stereo not drawn),98
8,O=[N+]([O-])/C=C/c1ccc2c(c1)OCO2,102
9,O=C1c2ccccc2-c2nc3nnnn3nc21,126
10,CC(C)(C)c1cc(C=C(C#N)C#N)cc(Br)c1O,100
11,N/C(=N\[N+](=O)[O-])N/N=C\c1ccc(-c2cccc([N+](=O)[O-])c2)o1,76
12,COc1cc2ncnc(Nc3ccc(OCc4ccccc4)cc3)c2cc1OC,81
13,O=c1[nH]c2ccccc2n1C1CCN(Cc2ccc(-c3nc4cc5[nH]cnc5cc4nc3-c3ccccc3)cc2)CC1,98
14,CC(C)[C@H](CO)Nc1nc(Nc2cccc(Cl)c2)c2ncn(C(C)C)c2n1,81

# Target: T1, cAMP-dependent protein kinase catalytic subunit PRKX (Homo sapiens)
# Conditions: at 10 µM
row,SMILES,residual activity [%]
1,CN[C@@H]1C[C@H]2O[C@@](C)([C@@H]1OC)n1c3ccccc3c3c4c(c5c6ccccc6n2c5c31)C(=O)NC4,0
2,c1cc(-c2cnn3cc(-c4ccc(OCCN5CCCCC5)cc4)cnc23)ccn1,26
3,CCn1cnc2c(Nc3cccc(Cl)c3)nc(N[C@@H]3CCCC[C@@H]3N)nc21,51
4,COC(=O)[C@@]1(O)C[C@H]2O[C@]1(C)n1c3ccccc3c3c4c(c5c6ccccc6n2c5c31)C(=O)NC4,0
5,O=C1NC(=O)c2c1c1c3ccccc3n3c1c1c2c2ccccc2n1C1CCC3O1,53
6,O=C1Nc2ccc3ncsc3c2/C1=C/c1c[nH]cn1,6
7,C[S+]([O-])c1ccc(-c2nc(-c3ccc(F)cc3)c(-c3ccncc3)[nH]2)cc1 (stereo not drawn),101
8,O=[N+]([O-])/C=C/c1ccc2c(c1)OCO2,96
9,COc1ccc2c(c[n+](C)c3c4cc5c(cc4ccc23)OCO5)c1OC,81
10,O=C1c2ccccc2-c2nc3nnnn3nc21,117
11,CC(C)(C)c1cc(C=C(C#N)C#N)cc(Br)c1O,68
12,N/C(=N\[N+](=O)[O-])N/N=C\c1ccc(-c2cccc([N+](=O)[O-])c2)o1,91
13,COc1cc2ncnc(Nc3ccc(OCc4ccccc4)cc3)c2cc1OC,76
14,O=c1[nH]c2ccccc2n1C1CCN(Cc2ccc(-c3nc4cc5[nH]cnc5cc4nc3-c3ccccc3)cc2)CC1,77
15,CC(C)[C@H](CO)Nc1nc(Nc2cccc(Cl)c2)c2ncn(C(C)C)c2n1,97
16,CCc1nc(-c2ccc(OC)cc2)[nH]c1-c1ccncc1,65

# Target: Protein-tyrosine kinase 2-beta (Homo sapiens) (UniProt Q14289)
# Conditions: at 1 µM
# Sequence of Protein-tyrosine kinase 2-beta (Homo sapiens) (Q14289 whole entry, looked up): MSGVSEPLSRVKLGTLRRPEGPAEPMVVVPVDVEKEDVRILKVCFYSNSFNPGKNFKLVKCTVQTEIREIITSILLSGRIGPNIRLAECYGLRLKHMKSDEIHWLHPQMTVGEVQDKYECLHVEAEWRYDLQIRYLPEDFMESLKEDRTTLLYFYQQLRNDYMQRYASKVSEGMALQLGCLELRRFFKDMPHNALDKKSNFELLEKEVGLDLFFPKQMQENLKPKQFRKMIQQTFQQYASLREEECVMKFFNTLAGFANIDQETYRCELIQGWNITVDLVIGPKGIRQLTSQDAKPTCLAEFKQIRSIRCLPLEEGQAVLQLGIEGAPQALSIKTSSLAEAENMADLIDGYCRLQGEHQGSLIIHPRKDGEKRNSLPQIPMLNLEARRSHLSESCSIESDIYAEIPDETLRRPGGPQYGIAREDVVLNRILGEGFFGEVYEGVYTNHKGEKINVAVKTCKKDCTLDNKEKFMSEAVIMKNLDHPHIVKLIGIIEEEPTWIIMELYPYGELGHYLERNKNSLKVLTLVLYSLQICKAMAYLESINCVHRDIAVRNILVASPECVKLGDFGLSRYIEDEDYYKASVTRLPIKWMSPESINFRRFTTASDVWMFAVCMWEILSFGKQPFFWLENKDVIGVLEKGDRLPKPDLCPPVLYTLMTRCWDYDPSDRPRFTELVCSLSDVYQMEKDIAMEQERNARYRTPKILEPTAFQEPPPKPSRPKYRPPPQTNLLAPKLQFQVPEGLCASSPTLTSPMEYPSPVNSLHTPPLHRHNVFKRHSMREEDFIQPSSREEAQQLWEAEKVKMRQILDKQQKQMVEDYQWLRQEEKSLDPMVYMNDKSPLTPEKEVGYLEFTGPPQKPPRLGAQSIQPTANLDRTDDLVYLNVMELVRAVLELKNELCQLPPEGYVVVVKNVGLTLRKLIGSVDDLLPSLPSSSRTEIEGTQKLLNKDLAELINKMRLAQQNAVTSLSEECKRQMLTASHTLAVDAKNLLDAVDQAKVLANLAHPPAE
row,SMILES,residual activity [%]
1,CCn1cnc2c(Nc3cccc(Cl)c3)nc(N[C@@H]3CCCC[C@@H]3N)nc21,49
2,COC(=O)[C@@]1(O)C[C@H]2O[C@]1(C)n1c3ccccc3c3c4c(c5c6ccccc6n2c5c31)C(=O)NC4,3
3,O=C1Nc2ccc3ncsc3c2/C1=C/c1c[nH]cn1,79
4,C[S+]([O-])c1ccc(-c2nc(-c3ccc(F)cc3)c(-c3ccncc3)[nH]2)cc1 (stereo not drawn),115
5,O=[N+]([O-])/C=C/c1ccc2c(c1)OCO2,129
6,COc1ccc2c(c[n+](C)c3c4cc5c(cc4ccc23)OCO5)c1OC,133
7,O=C1c2ccccc2-c2nc3nnnn3nc21,146
8,COc1cc2ncnc(Nc3ccc(OCc4ccccc4)cc3)c2cc1OC,111
9,O=c1[nH]c2ccccc2n1C1CCN(Cc2ccc(-c3nc4cc5[nH]cnc5cc4nc3-c3ccccc3)cc2)CC1,128
10,CC(C)[C@H](CO)Nc1nc(Nc2cccc(Cl)c2)c2ncn(C(C)C)c2n1,35
11,CCc1nc(-c2ccc(OC)cc2)[nH]c1-c1ccncc1,115

# Target: Protein-tyrosine kinase 2-beta (Homo sapiens) (UniProt Q14289)
# Conditions: at 10 µM
row,SMILES,residual activity [%]
1,c1cc(-c2cnn3cc(-c4ccc(OCCN5CCCCC5)cc4)cnc23)ccn1,77
2,CCn1cnc2c(Nc3cccc(Cl)c3)nc(N[C@@H]3CCCC[C@@H]3N)nc21,9
3,COC(=O)[C@@]1(O)C[C@H]2O[C@]1(C)n1c3ccccc3c3c4c(c5c6ccccc6n2c5c31)C(=O)NC4,-1
4,O=C1Nc2ccc3ncsc3c2/C1=C/c1c[nH]cn1,17
5,C[S+]([O-])c1ccc(-c2nc(-c3ccc(F)cc3)c(-c3ccncc3)[nH]2)cc1 (stereo not drawn),101
6,O=[N+]([O-])/C=C/c1ccc2c(c1)OCO2,92
7,COc1ccc2c(c[n+](C)c3c4cc5c(cc4ccc23)OCO5)c1OC,89
8,O=C1c2ccccc2-c2nc3nnnn3nc21,107
9,COc1cc2ncnc(Nc3ccc(OCc4ccccc4)cc3)c2cc1OC,67
10,O=c1[nH]c2ccccc2n1C1CCN(Cc2ccc(-c3nc4cc5[nH]cnc5cc4nc3-c3ccccc3)cc2)CC1,89
11,CC(C)[C@H](CO)Nc1nc(Nc2cccc(Cl)c2)c2ncn(C(C)C)c2n1,4
12,CCc1nc(-c2ccc(OC)cc2)[nH]c1-c1ccncc1,114
